This is an account of results in PubChem BioAssay AID485270 (The Scripps Research Institute Molecular Screening Center, 2010).

About 5,800 (1.8%) of roughly 330,000 compounds were called active. The sample holds actives, similar compounds and a random draw of the others, so the mix is not that of the screen. Unmarked numbers belong to inactive results. Cut-off read from the data, not from the text of the source: active = inhibition mostly above about 38% (no sharp cut-off); inactive = mostly below about 40%.

The target in this assay is Orexin/Hypocretin receptor type 1 (Homo sapiens) (UniProt O43613). Kind of assay: blocks the human orexin 1 receptor (AID 485270).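 Note: 0% = agonist challenge alone and 100% = reference antagonist.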 The note with it: OX1R-expressing cells, FRET antagonist read-out; at 6.6 µM; active compounds read high.
Chain of Orexin/Hypocretin receptor type 1 (Homo sapiens) (O43613 whole entry, looked up): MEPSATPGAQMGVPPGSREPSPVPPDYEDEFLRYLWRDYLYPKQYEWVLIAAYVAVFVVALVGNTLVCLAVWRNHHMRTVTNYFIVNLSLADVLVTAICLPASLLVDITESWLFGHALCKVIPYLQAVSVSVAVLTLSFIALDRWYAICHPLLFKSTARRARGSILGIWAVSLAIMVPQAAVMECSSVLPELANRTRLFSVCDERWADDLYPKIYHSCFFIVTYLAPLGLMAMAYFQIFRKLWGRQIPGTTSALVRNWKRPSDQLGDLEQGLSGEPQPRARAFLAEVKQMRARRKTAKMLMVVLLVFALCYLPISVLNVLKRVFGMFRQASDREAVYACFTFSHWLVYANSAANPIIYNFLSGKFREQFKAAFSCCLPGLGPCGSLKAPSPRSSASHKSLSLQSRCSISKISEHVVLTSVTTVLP
The term inhibition denotes the drop in the measured response relative to a control, in per cent. `O=C1c2ccccc2C(=O)c2c1cccc2N1CCN(Cc2ccccc2)CC1`: the inhibition was 14.2%.
On to `Cc1nnsc1C(=O)N/N=C/c1ccccc1Cl`, for which the inhibition is 3.68%.
With `Cc1ccnc(Nc2nc3ccccc3s2)n1`, the inhibition was 55.2% (active).
Regarding `Cc1cc(NC(=O)CSc2nnc(-c3ccco3)n2N)no1`, the inhibition was 9.57%.
As to `O=C(N/N=C/c1c[nH]c2ccccc12)c1cc2ccccc2o1`, the inhibition was 65.5% (active).
Turning to `Cc1ccc(/C=N/NC(=O)c2cc3ccccc3cc2O)o1`, the inhibition is 22.1%.
The same measure for `O=C(NCc1ccco1)C1CCCN(S(=O)(=O)c2cccc3nonc23)C1` (stereo not given): 95.8% (active); for `O=C1OCCN1C(=O)[C@H]1[C@H](c2ccc(F)cc2)C(c2ccccc2)=NN1c1ccc(Br)cc1`: 7.86%.
As for `O=[N+]([O-])c1cc(C(F)(F)F)ccc1NN=C1CCCC1`, the inhibition was 9.21%.
To `CCN1/C(=C\c2ccc3ccccc3[n+]2CC)Sc2cc(C)ccc21` belongs 69.9% (active).
`O=C(Nc1cc(S(=O)(=O)N2CCCCC2)ccc1Cl)C1COc2ccccc2O1` (stereo not given): the inhibition was 2.12%.
For the molecule `CC1(C)CN(c2ccc(-c3ccnc4ncnn34)cc2)C1=O`, the inhibition was 41.3% (active).
For the molecule `COc1ccc(C(=O)NC2CC(C)(C)Cc3c2cnn3-c2ccccc2)c(OC)c1` (stereo not given), the inhibition was 34.6%.
`CNC[C@H]1Oc2c(NC(=O)C3CCCCC3)cccc2C(=O)N([C@H](C)CO)C[C@@H]1C`: the inhibition is 6.17%.
Turning to `Cc1ccsc1C(=O)OCC(=O)NCCc1ccccc1`, the inhibition is 1.76%.
As for `Oc1ccc(N=Nc2nccs2)c(O)c1`, the inhibition is 58.9% (active).
Turning to `Cc1cc(C(=O)NC2CCCc3c2cnn3-c2cccc(C)c2C)c(C)o1` (stereo not given), the inhibition was 81% (active).
Regarding `CCCOc1ccc(Cc2c(O)nc(SC)[nH]c2=O)cc1C`, the inhibition was 11.5%.
With `Cc1cccc(NC(=O)Nc2cccc(Oc3c(F)c(F)c(F)c(F)c3F)c2)c1`, the inhibition was 45.9% (active).
The same measure for `O=C(C1CCCN(S(=O)(=O)c2ccccc2)C1)N1CCN(c2ccc(F)cc2)CC1` (stereo not given): 13.8%; for `O=C(Nc1ccccc1F)c1ccc2c(c1)OCO2`: 0.6%; for `CC(C)CC1NC(=O)c2cc(Cl)ccc2-n2c1nc1ccccc1c2=O` (stereo not given): 4.11%.
To `COc1ccccc1N1CC(C(=O)NCCN2C(=O)S/C(=C\c3cccnc3)C2=O)CC1=O` (stereo not given) belongs 29.4%; to `CCC(=O)N(Cc1cc2cc(OC)ccc2[nH]c1=O)c1ccccc1C`, 4.09%; to `Cc1cccc(NS(=O)(=O)c2cccc(C(=O)NNC(=O)c3ccccc3O)c2)c1`, 29.7% (active).
Take `O=C(CSc1nccn1-c1cccc(F)c1)NC1CCCC1`: the inhibition is 1.88%.
`COc1ccc(S(=O)(=O)N2CCCCCC2)cc1NC(=O)Cc1ccc(OC)c(OC)c1`: the inhibition was 8.64%.
On to `O=C(CN1C(=O)S/C(=C\c2ccccc2F)C1=O)NCCCn1ccnc1`, for which the inhibition was 20.4%.
With `CCCC(CNC(=O)COC(=O)C1=NNC(=O)CC1)c1ccc(Cl)cc1Cl` (stereo not given), the inhibition was 9.27%.
For `S=C(NC1CCCCC1)NN1CCOCC1`, the inhibition was 18.3%.
The same measure for `O=C(Nc1ccc(Br)cn1)c1ccc([N+](=O)[O-])cc1Cl`: 13.9%; for `Cc1cccn2c(=O)c3cc(C(=O)NCC4CCCO4)c(=N)n(Cc4ccc(F)cc4)c3nc12` (stereo not given): 41.5%; for `Cc1ccc(-c2c(C)n([O-])c3c([n+]2=O)CCC3)cc1`: 22.7%.
On to `COc1cc2ccccc2cc1C(=O)N1CCOCC1`, for which the inhibition was 9.14%.
Turning to `Cc1ccc(S(=O)(=O)N(C)C)cc1NC(=O)C(C)OC(=O)c1ccc2ccccc2n1` (stereo not given), the inhibition was 7.22%.
The same measure for `CC(C)c1nnc(NC(=O)C2CCCN2S(=O)(=O)c2ccc(Cl)cc2)s1` (stereo not given): 39.3%.
In the case of `Cc1cccc(C)c1OC(=O)CSc1nnc(-c2ccccc2)o1`, the inhibition was 27.6%.
On to `C=CC(COCc1ccccc1)N(CC(=O)OC)S(=O)(=O)c1cc(Br)ccc1OC` (stereo not given), for which the inhibition is 20.4%.
As for `COc1ccc(C(CNC(=O)c2cccc(NS(=O)(=O)c3ccc(C)c(F)c3)c2)N2CCCC2)cc1` (stereo not given), the inhibition was 6.44%.
Consider `COc1ccc(Cl)cc1NC(=O)[C@@H]1CCCN1C(=O)c1cccs1`, for which the inhibition is 1.43%.
`O=C(COC(=O)COc1ccccc1F)Nc1cccc(S(=O)(=O)N2CCCCC2)c1`: the inhibition is -4.71%.
As for `CCOc1ccccc1OCC(=O)Nc1ccccc1C(=O)NC1CC1`, the inhibition was 9.29%.
As for `O=C(COC(=O)Cc1ccc([N+](=O)[O-])cc1)NC1CCCCCC1`, the inhibition was 2.43%.
As for `Cc1ccc(S(=O)(=O)N2CCN(C(=O)COC(=O)CNC(=O)c3ccc(C(C)(C)C)cc3)CC2)c(C)c1`, the inhibition was 1.85%.
For the molecule `O=C(CNC(=O)Cc1ccccc1)N=Nc1c(O)[nH]c2ccc(Br)cc12`, the inhibition was 8.32%.
As for `O=C(/C=C/c1ccc([N+](=O)[O-])o1)NNC(=O)c1ccc(F)cc1`, the inhibition is 57.8% (active).
For `Cc1noc(C)c1C(=O)OC(C)C(=O)Nc1ccc2c(c1)OCO2` (stereo not given), the inhibition is 6.68%.
The same measure for `COc1ccc(S(=O)(=O)N(C)C[C@@H]2Oc3ccc(NS(=O)(=O)c4cn(C)cn4)cc3C(=O)N([C@@H](C)CO)C[C@@H]2C)cc1`: 1.11%; for `CCN(C[C@H]1N[C@@](Cc2ccccc2)(C(=O)OC)[C@H]2C(=O)N(Cc3ccccc3)C(=O)[C@@H]12)C(=O)c1ccc(C)cc1`: 1.44%.
`CCOc1cc(/C=C2\SC(N3CCCCC3)=NC2=O)ccc1O`: the inhibition was 25.6%.
On to `CC(=O)Nc1ccc(S(=O)(=O)NCC(=O)OCC(=O)c2ccc[nH]2)cc1`, for which the inhibition is 7.15%.
On to `Cc1cccc(C(=O)OCC(=O)NC(C)C2CC3CCC2C3)c1O` (stereo not given), for which the inhibition is 17.1%.
For the molecule `COc1ccc(NC(=O)c2ccccc2[N+](=O)[O-])cc1OC`, the inhibition was 10.8%.
With `CN(C)C(=O)CCc1ccc2c3c([nH]c2c1)[C@]1(C)[C@@H](C(=O)N2CCOCC2)C[C@H](CC(=O)NCCc2ccccn2)C(=O)N1CC3`, the inhibition was 8.14%.
To `CN(C)CCNC(=O)/C(=C/c1cccc([N+](=O)[O-])c1)NC(=O)c1ccccc1` belongs 12.9%; to `CCOc1cc(NC(=S)NCCCOC)c(OCC)cc1NC(=O)c1ccco1`, 11.1%; to `COCCn1c(C)cc(C(=O)CN2c3cccc4cccc(c34)S2(=O)=O)c1C`, 24.1%.
To `CCOc1cc(/C=C(\C#N)c2nc(-c3cccs3)c(NC(C)=O)s2)ccc1O` belongs 65.7% (active); to `Cc1ccc2c(c1)c1ncnc(N3CCc4ccccc4C3)c1n2C`, 74.4% (active); to `C=CC[C@@H](Cc1ccc(F)cc1)C(=O)OC[C@H]1CCCN1C(=O)[C@H](CC=C)CC(=O)N(CCO)Cc1ccccc1`, 5.09%.
